Assay in all cases: DAPPL (digital affinity profiling via proximity ligation, sequencing); 10 mM Tris-HCl pH 7.5, 50 mM NaCl, 1 mM DTT, 4% glycerol, room temperature, 30 min; GST-TFs on glutathione beads, 16-mer random dsDNA library, 0.1% formaldehyde crosslink after washing; high values mean tight binding
Conditions in all cases: protein: recombinant; tags: N-terminal GST; dsDNA, one strand shown

For assay [1], the target named is T1, FLI1 (Homo sapiens, UniProt Q01543 1-452).
T1 sequence: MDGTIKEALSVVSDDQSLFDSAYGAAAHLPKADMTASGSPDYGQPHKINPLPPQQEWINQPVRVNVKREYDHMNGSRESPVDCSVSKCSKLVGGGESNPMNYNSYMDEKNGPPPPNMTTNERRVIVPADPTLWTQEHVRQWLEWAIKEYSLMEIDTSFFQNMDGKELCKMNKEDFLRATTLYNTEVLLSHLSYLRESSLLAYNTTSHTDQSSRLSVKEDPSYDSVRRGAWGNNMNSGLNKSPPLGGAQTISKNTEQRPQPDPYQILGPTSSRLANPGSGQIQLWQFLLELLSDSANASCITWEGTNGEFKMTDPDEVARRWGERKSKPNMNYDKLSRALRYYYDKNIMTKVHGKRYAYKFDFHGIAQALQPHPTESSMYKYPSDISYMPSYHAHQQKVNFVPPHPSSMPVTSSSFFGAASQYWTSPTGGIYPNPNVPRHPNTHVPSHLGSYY
Summed up: (§1)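 Sequencing on an Illumina NextSeq500 followed washing, crosslinking with 0.1% formaldehyde, proximity ligation (BsaI/T4 ligase, 1 h, 37 °C) and PCR amplification of pools that had been incubated for 30 min at room temperature with 200 nmole of a random double-stranded 16-mer DNA library in Tris/NaCl/DTT/glycerol buffer. Each pool held DNA-barcoded human transcription factors, expressed in yeast as GST fusions and captured on glutathione beads, plus a tag-only sample. Binding signal is a hexamer's read frequency for a factor divided by its frequency in the tag-only sample.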

The target in assay [2] is T2, ELK1 (Homo sapiens, UniProt P19419 1-428).
T2 sequence: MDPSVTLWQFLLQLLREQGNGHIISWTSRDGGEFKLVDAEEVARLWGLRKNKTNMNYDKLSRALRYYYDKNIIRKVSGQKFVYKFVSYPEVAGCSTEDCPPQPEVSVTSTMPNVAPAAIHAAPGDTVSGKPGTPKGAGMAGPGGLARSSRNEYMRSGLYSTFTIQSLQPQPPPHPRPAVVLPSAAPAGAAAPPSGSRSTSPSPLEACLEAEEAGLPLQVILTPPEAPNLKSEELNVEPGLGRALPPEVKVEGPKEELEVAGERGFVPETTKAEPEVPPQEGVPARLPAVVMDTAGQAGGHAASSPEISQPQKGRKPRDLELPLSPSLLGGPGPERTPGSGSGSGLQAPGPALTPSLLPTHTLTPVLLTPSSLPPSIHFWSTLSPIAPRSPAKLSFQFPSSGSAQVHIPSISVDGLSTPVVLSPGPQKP
Summed up:
as §1

The target in assay [3] is T3, GABPA (Homo sapiens, UniProt Q06546 1-454).
T3 sequence: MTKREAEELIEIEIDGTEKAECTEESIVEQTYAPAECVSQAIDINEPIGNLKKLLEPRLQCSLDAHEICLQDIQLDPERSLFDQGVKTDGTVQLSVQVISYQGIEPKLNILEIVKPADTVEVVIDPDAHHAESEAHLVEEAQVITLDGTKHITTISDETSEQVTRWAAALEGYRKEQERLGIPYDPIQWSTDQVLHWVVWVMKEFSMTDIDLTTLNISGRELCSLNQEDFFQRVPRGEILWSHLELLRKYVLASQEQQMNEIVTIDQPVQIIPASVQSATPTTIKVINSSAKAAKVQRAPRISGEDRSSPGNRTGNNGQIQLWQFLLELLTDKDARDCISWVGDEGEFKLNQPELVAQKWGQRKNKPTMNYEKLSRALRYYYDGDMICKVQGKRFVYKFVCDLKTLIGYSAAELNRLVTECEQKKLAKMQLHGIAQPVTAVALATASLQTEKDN
An outline of the steps:
as §1

Assay [4] deals with T4, ERG (Homo sapiens, UniProt P11308 1-479).
T4 sequence: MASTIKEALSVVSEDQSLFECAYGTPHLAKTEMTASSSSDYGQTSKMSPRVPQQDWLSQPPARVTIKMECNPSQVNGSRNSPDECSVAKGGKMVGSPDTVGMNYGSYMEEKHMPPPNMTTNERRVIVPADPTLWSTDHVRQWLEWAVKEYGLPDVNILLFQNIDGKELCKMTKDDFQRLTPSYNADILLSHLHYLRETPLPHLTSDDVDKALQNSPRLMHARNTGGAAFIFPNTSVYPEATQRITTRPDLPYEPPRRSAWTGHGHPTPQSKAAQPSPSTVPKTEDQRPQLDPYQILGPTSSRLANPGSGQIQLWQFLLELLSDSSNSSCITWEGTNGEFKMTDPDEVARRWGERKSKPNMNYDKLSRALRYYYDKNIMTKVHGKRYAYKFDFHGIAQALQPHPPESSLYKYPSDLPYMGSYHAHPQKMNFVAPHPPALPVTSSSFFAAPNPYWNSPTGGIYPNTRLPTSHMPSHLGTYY
Summed up: as §1

Assay [5] has as its target ELF1 (Homo sapiens, UniProt P32519 1-619). Summed up:
as §1

Assay [6] deals with T5, EHF (Homo sapiens, UniProt Q9NZC4 1-300).
T5 sequence: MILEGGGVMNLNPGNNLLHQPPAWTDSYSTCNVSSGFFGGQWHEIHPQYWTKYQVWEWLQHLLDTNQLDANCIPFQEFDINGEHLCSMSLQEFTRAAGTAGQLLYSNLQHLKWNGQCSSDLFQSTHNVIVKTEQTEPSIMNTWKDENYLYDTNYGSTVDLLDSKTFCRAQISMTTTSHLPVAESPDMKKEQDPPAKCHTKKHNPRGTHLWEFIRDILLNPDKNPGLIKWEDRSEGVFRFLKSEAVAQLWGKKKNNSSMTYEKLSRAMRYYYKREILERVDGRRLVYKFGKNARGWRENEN
Summed up:
as §1

In assay [7] the target is SPI1 (Homo sapiens, UniProt P17947 1-270). An outline of the steps:
as §1

The target in assay [8] is SPIB (Homo sapiens, UniProt Q01892 1-262). Summed up: as §1
SPIB, sequence (Q01892 whole entry): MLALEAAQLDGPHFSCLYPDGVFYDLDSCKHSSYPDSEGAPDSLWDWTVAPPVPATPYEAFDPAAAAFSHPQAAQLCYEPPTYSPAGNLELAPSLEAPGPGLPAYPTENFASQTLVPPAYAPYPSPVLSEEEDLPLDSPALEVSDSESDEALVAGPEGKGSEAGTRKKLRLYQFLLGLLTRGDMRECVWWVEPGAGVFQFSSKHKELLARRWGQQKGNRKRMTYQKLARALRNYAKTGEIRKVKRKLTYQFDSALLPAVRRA
Assay [9] concerns the target T6, ELK3 (Homo sapiens, UniProt P41970 1-407).
T6 sequence: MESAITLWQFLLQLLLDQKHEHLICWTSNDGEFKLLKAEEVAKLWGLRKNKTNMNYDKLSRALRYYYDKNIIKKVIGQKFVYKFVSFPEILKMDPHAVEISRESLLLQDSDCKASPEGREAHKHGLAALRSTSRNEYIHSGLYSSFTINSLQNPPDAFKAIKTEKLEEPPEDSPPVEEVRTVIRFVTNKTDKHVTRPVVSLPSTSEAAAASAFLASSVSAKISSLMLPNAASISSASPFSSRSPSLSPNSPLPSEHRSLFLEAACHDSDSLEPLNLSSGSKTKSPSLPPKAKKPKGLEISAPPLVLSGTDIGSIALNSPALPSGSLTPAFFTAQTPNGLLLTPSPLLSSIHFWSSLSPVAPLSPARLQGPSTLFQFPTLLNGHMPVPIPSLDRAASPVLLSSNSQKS
Summed up:
as §1

Assay [10] has as its target T7, FEV (Homo sapiens, UniProt Q99581 1-238).
T7 sequence: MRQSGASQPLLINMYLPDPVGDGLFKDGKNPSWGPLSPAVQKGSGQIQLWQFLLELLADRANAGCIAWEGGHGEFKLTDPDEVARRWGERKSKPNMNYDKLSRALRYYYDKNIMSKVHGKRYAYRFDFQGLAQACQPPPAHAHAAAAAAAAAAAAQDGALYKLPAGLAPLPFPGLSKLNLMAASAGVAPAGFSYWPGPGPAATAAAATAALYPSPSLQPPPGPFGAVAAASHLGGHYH
Summed up:
as §1

For assay [11], the target named is ETV5 (Homo sapiens, UniProt P41161 1-510). An outline of the steps:
as §1

The target of assay [12] is T8, SPIC (Homo sapiens, UniProt Q8N5J4 1-248).
T8 sequence: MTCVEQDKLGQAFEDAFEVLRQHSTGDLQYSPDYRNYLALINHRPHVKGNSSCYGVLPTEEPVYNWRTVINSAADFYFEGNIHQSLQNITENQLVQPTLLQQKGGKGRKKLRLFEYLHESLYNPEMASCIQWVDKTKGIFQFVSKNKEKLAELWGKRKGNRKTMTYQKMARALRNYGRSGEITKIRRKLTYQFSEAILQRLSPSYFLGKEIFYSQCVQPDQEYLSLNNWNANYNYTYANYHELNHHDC
An outline of the steps:
as §1

The target in assay [13] is ELF4 (Homo sapiens, UniProt Q99607 1-663). Summed up:
as §1

The target in assay [14] is T9, ELK4 (Homo sapiens, UniProt P28324-2 1-405).
T9 sequence: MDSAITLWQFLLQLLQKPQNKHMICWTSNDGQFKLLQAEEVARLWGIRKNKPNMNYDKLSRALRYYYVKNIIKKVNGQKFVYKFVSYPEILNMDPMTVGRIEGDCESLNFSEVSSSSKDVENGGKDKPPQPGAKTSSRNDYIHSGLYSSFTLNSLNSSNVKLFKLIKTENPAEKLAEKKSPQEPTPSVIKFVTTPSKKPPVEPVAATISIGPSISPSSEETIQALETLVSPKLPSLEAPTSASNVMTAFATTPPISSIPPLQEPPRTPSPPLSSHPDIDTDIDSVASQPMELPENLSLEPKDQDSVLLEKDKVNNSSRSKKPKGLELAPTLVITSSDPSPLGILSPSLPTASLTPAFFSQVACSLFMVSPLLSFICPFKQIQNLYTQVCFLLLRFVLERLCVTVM
Summed up:
as §1

The target of assay [15] is T10, ELF3 (Homo sapiens, UniProt P78545 1-371).
T10 sequence: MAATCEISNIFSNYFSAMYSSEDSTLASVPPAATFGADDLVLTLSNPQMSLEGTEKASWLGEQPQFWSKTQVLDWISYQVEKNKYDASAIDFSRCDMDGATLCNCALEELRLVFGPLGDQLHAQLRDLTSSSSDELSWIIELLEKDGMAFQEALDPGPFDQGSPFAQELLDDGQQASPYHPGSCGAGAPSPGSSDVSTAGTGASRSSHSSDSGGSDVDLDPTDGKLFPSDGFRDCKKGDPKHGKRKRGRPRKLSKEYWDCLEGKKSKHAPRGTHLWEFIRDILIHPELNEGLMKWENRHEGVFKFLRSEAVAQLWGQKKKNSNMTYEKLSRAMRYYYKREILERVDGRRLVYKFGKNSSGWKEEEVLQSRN
An outline of the steps:
as §1

Assay [16] has as its target CRX (Homo sapiens, UniProt O43186 1-299). An outline of the steps: as §1
The target in assay [17] is ETV1 (Homo sapiens, UniProt P50549 1-477). Summed up:
as §1

The values below come from publication PMC7862700, “An all-to-all approach to the identification of sequence-specific readers for epigenetic DNA modifications on cytosine”.

ETV1, sequence (P50549 whole entry): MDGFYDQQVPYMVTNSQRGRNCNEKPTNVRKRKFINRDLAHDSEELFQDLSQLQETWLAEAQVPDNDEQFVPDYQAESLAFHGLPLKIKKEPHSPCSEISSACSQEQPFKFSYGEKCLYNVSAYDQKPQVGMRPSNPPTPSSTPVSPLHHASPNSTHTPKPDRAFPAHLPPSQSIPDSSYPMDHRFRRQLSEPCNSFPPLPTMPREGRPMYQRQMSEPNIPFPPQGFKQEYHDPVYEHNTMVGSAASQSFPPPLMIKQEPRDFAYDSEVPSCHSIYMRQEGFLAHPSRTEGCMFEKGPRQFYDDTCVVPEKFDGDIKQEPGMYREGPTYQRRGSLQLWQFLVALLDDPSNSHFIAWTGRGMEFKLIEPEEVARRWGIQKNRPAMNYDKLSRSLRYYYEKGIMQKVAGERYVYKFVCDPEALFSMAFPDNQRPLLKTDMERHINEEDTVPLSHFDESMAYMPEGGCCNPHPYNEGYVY
ELF1, sequence (P32519 whole entry): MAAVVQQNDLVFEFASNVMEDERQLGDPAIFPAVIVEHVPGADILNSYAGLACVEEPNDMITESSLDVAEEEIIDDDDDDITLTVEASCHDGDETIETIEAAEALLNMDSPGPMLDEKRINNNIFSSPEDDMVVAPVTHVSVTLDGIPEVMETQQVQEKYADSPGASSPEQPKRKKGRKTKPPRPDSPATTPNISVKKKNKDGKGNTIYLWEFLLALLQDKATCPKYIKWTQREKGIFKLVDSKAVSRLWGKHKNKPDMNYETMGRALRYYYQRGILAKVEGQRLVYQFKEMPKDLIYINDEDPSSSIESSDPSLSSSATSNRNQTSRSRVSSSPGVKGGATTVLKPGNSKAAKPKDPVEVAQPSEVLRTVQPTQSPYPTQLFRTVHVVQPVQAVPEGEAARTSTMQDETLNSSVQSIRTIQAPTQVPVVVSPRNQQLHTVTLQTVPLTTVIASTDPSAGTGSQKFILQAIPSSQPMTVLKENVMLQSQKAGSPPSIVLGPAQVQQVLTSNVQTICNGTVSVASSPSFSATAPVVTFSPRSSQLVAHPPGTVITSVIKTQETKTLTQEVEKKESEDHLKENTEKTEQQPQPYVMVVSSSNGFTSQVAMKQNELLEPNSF
ELF4, sequence (Q99607 whole entry): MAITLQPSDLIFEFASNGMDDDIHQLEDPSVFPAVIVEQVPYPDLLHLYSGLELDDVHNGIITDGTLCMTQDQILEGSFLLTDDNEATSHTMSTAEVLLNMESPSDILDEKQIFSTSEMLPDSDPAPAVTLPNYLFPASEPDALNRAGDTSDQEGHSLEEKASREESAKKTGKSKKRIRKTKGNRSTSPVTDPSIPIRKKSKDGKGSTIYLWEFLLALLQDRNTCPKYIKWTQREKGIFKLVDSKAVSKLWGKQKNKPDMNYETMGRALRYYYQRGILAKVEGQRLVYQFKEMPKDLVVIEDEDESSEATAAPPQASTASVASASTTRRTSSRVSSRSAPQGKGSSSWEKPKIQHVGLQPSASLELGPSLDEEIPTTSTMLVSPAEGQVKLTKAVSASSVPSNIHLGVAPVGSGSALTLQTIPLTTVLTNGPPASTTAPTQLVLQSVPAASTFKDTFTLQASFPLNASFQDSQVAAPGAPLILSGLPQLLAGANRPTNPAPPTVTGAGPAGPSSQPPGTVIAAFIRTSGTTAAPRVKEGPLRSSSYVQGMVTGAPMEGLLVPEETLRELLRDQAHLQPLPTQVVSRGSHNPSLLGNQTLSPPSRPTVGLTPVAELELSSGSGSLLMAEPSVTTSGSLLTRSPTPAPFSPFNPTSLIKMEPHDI
ETV5, sequence (P41161 whole entry): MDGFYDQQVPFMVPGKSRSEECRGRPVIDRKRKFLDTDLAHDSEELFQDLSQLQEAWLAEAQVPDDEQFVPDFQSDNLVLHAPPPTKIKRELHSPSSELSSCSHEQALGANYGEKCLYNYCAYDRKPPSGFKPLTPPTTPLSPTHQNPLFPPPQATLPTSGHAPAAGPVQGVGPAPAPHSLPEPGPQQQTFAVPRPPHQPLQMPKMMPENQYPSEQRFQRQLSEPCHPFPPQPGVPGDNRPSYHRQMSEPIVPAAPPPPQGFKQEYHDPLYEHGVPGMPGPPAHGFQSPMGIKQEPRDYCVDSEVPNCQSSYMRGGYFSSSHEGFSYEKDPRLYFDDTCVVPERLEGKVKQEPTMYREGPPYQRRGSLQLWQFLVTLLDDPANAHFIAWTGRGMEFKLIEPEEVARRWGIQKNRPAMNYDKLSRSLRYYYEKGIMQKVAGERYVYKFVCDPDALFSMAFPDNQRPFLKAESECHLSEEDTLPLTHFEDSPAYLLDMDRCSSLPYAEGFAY
CRX, sequence (O43186 whole entry): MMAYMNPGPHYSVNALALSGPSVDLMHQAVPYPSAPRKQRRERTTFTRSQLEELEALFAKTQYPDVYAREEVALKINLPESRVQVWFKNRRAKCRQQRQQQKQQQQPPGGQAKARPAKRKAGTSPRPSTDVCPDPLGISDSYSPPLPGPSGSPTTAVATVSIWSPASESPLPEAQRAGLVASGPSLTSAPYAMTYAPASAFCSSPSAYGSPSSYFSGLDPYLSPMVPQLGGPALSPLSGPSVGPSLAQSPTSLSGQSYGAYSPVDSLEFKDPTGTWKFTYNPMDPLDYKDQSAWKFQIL

Consider CCCCGC, for which the binding signal in [1] was 1.12 fold enrichment (6-mer frequency, TF over GST control); in assay [2] it was 1.19 fold enrichment (6-mer frequency, TF over GST control); in assay [3] it was 1.2 fold enrichment (6-mer frequency, TF over GST control); in [4] it was 1.19 fold enrichment (6-mer frequency, TF over GST control); in assay [5] it was 1.27 fold enrichment (6-mer frequency, TF over GST control); in [6], 1.26 fold enrichment (6-mer frequency, TF over GST control). Besides, the binding signal in assay [7] is 1.11 fold enrichment (6-mer frequency, TF over GST control); in [8] it was 1.19 fold enrichment (6-mer frequency, TF over GST control); in [9], 1.06 fold enrichment (6-mer frequency, TF over GST control); in assay [10], 1.14 fold enrichment (6-mer frequency, TF over GST control); in assay [11], 1.18 fold enrichment (6-mer frequency, TF over GST control); in [12], 1.34 fold enrichment (6-mer frequency, TF over GST control). Besides, the binding signal in [13] was 1.24 fold enrichment (6-mer frequency, TF over GST control); in assay [14], 1.36 fold enrichment (6-mer frequency, TF over GST control); in assay [15], 1.29 fold enrichment (6-mer frequency, TF over GST control); in assay [16], 1.01 fold enrichment (6-mer frequency, TF over GST control); in assay [17], 1.17 fold enrichment (6-mer frequency, TF over GST control).
For the sequence TTGGGT, the binding signal was 1.02 fold enrichment (6-mer frequency, TF over GST control) in assay [1]; 1.13 fold enrichment (6-mer frequency, TF over GST control) in assay [2]; 1.22 fold enrichment (6-mer frequency, TF over GST control) in assay [3]; 1.09 fold enrichment (6-mer frequency, TF over GST control) in assay [5]; 1.04 fold enrichment (6-mer frequency, TF over GST control) in assay [6]; 1.02 fold enrichment (6-mer frequency, TF over GST control) in assay [7]. For the same sequence, the binding signal in assay [8] was 1.05 fold enrichment (6-mer frequency, TF over GST control); in assay [9] it was 1.16 fold enrichment (6-mer frequency, TF over GST control); in assay [10], 1.07 fold enrichment (6-mer frequency, TF over GST control); in assay [11] it was 1.04 fold enrichment (6-mer frequency, TF over GST control); in assay [12], 1.07 fold enrichment (6-mer frequency, TF over GST control); in assay [13] it was 1.08 fold enrichment (6-mer frequency, TF over GST control). Moreover, the binding signal in assay [14] was 1.09 fold enrichment (6-mer frequency, TF over GST control); in [15] it was 1.14 fold enrichment (6-mer frequency, TF over GST control); in [16], 1.07 fold enrichment (6-mer frequency, TF over GST control); in [17], 1.06 fold enrichment (6-mer frequency, TF over GST control).
Regarding CGCTGC, the binding signal in assay [1] was 1.12 fold enrichment (6-mer frequency, TF over GST control); in [2], 1.04 fold enrichment (6-mer frequency, TF over GST control); in assay [3] it was 1.25 fold enrichment (6-mer frequency, TF over GST control); in [4] it was 1.22 fold enrichment (6-mer frequency, TF over GST control); in assay [5] it was 1.14 fold enrichment (6-mer frequency, TF over GST control); in [6], 1.28 fold enrichment (6-mer frequency, TF over GST control). Besides, the binding signal is 1.07 fold enrichment (6-mer frequency, TF over GST control) in [7]; 1.22 fold enrichment (6-mer frequency, TF over GST control) in [8]; 1.16 fold enrichment (6-mer frequency, TF over GST control) in [9]; 1.14 fold enrichment (6-mer frequency, TF over GST control) in [10]; 1.18 fold enrichment (6-mer frequency, TF over GST control) in assay [11]; 1.21 fold enrichment (6-mer frequency, TF over GST control) in [12]. Also, the binding signal was 1.1 fold enrichment (6-mer frequency, TF over GST control) in [13]; 1.2 fold enrichment (6-mer frequency, TF over GST control) in assay [14]; 1.03 fold enrichment (6-mer frequency, TF over GST control) in assay [15]; 1.21 fold enrichment (6-mer frequency, TF over GST control) in assay [17].
